Results on 4 compounds are retold here after PubChem BioAssay AID1159580 (chemical genetic matrix, 2015).

Hit rate of the full screen: of about 5,500 compounds, about 2,000 (36%) were called active. Another 18% or so got no clear call; they are omitted. The list shows a part of the results. Values without a mark were called inactive. Cut-off read from the data, not from the text of the source: active = normalized growth mostly below about 0.91 (no sharp cut-off); inconclusive = no clear call, values can overlap the other calls; inactive = mostly above about 0.92.

The test in a line: chemical genetic growth profiling, strain panel (AID 1159580).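 Note: tested at 20 µM; growth read once vehicle control cultures reached saturation at 30 °C; 1 = growth at the plate median or of vehicle wells; lower values mean less growth of the strain.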 The following applies: growth OD.
Where [1] appears, read: S. cerevisiae deletion strains, locus YAL013W, strain DEP1, active compounds read low.
The mark [2] stands for this setting: S. cerevisiae deletion strains, locus YBR229C, strain ROT2, active compounds read low.
[3] abbreviates: S. cerevisiae deletion strains, locus YCL061C, strain MRC1, active compounds read low.
Setting [4] is: S. cerevisiae deletion strains, locus YDL101C, strain DUN1, active compounds read low.
The mark [5] stands for this setting: S. cerevisiae deletion strains, locus YDR150W, strain NUM1, active compounds read low.
Where [6] appears, read: S. cerevisiae deletion strains, locus YEL061C, strain CIN8, active compounds read low.
Setting [7] is: S. cerevisiae deletion strains, locus YGR078C, strain PAC10, active compounds read low.
The mark [8] stands for this setting: S. cerevisiae deletion strains, locus YHR030C, strain SLT2, active compounds read low.
The mark [9] stands for this setting: S. cerevisiae deletion strains, locus YHR087W, strain rtc3, active compounds read low.
[10] abbreviates: S. cerevisiae deletion strains, locus YJR043C, strain POL32, active compounds read low.
The mark [11] stands for this setting: S. cerevisiae deletion strains, locus YJR075W, strain HOC1, active compounds read low.
Setting [12] is: S. cerevisiae deletion strains, locus YLR039C, strain RIC1, active compounds read low.
Setting [13] is: S. cerevisiae deletion strains, locus YLR058C, strain SHM2 (second series), active compounds read low.
Where [14] appears, read: S. cerevisiae deletion strains, locus YLR085C, strain ARP6, active compounds read low.
Where [15] appears, read: S. cerevisiae deletion strains, locus YLR262C, strain YPT6, active compounds read low.
Setting [16] is: S. cerevisiae deletion strains, locus YML094W, strain GIM5, active compounds read low.
Where [17] appears, read: S. cerevisiae deletion strains, locus YMR219W, strain ESC1, active compounds read low.
Where [18] appears, read: S. cerevisiae deletion strains, locus YMR263W, strain SAP30, active compounds read low.
Where [19] appears, read: S. cerevisiae deletion strains, locus YMR307W, strain GAS1, active compounds read low.
[20] abbreviates: S. cerevisiae deletion strains, locus YNL128W, strain TEP1, active compounds read low.
Where [21] appears, read: S. cerevisiae deletion strains, locus YNL153C, strain GIM3, active compounds read low.
[22] abbreviates: S. cerevisiae deletion strains, locus YNL298W, strain CLA4 (second series), active compounds read low.
Setting [23] is: S. cerevisiae deletion strains, locus YNL322C, strain KRE1, active compounds read low.
Setting [24] is: S. cerevisiae deletion strains, locus YNR030W, strain Alg12, active compounds read low.
[25] abbreviates: S. cerevisiae deletion strains, locus YPL055C, strain LGE1, active compounds read low.
The mark [26] stands for this setting: S. cerevisiae deletion strains, locus YPL241C, strain CIN2, active compounds read low.
The mark [27] stands for this setting: S. cerevisiae deletion strains, locus YPR135W, strain CTF4, active compounds read low.

On to `Nc1c(Cl)cc(C(=O)Nc2cc(Cl)cc(Cl)c2)cc1Cl`, for which the normalized growth under setting [1] was 0.897 (active); the normalized growth under setting [2] is 0.957; the normalized growth under setting [3] was 0.994; the normalized growth under setting [4] was 1.02; the normalized growth (S. cerevisiae deletion strains, locus YDL134C, strain PPH21, active compounds read low) was 0.978; the normalized growth under setting [5] was 0.934. Further, the normalized growth is, setting by setting: under setting [6], 0.956; under setting [7], 0.977; under setting [8], 0.496 (active); under setting [9], 0.935; under setting [10], 0.907 (active); under setting [11], 0.97. In addition, the normalized growth reads like this: under setting [12], 0.77 (active); under setting [13], 0.99; under setting [14], 0.842; under setting [15], 0.847; under setting [16], 0.872; under setting [17], 0.976. The normalized growth is 0.934 under setting [18]; 0.651 (active) under setting [19]; 0.982 under setting [20]; 0.984 under setting [21]; 0.825 (active) under setting [22]; 1 under setting [23]. For the same compound, the normalized growth by setting is: under setting [24], 0.778 (active); under setting [25], 0.8 (active); under setting [26], 0.821 (active); under setting [27], 0.894; (S. cerevisiae strains, strain wild type, active compounds read low) 0.956.

As to `COc1ccc2c(c1)C13CCCCC1C(C2)N(C)CC3` (stereo not given), the normalized growth is 1.02 under setting [1]; 0.995 (S. cerevisiae deletion strains, locus YAL040C, strain CLN3, active compounds read low); 1 (S. cerevisiae deletion strains, locus YCL061C, strain MRC1 (second series), active compounds read low); 0.952 (S. cerevisiae deletion strains, locus YDR363W, strain ESC2, active compounds read low); 1 (S. cerevisiae deletion strains, locus YER002W, strain NOP16, active compounds read low); 0.995 under setting [7]. For the same compound, the normalized growth reads like this: (S. cerevisiae deletion strains, locus YGR229C, strain SMI1, active compounds read low) 0.991; under setting [11], 0.985; under setting [20], 1.01; (S. cerevisiae deletion strains, locus YNL175C, strain NOP13, active compounds read low) 1.01; (S. cerevisiae deletion strains, locus YNL197C, strain WHI3, active compounds read low) 1.01; (S. cerevisiae deletion strains, locus YNL224C, strain SQS1, active compounds read low) 1.01. In addition, the normalized growth is, setting by setting: under setting [23], 1; (S. cerevisiae deletion strains, locus YOR083W, strain WHI5 (second series), active compounds read low) 0.97; under setting [25], 0.967; under setting [26], 0.998.

With `CC[C@@H](CO)NC(=O)[C@@H]1C=C2c3cccc4c3c(cn4C)C[C@H]2N(C)C1`, the normalized growth was 1 under setting [8]; 0.989 (S. cerevisiae deletion strains, locus YHR079C, strain IRE1, active compounds read low); 0.981 (S. cerevisiae deletion strains, locus YJL095W, strain BCK1, active compounds read low); 0.926 (S. cerevisiae deletion strains, locus YJR066W, strain TOR1, active compounds read low); 1.02 (S. cerevisiae deletion strains, locus YLR113W, strain HOG1, active compounds read low); 0.928 (S. cerevisiae deletion strains, locus YNL183C, strain NPR1, active compounds read low). Besides, the normalized growth was 1 (S. cerevisiae deletion strains, locus YOR231W, strain MKK1, active compounds read low) and 0.973 (S. cerevisiae deletion strains, locus YPL256C, strain CLN2, active compounds read low).

As to `CCOC(=O)CC(=O)CSc1nnc(N)s1`, the normalized growth was 0.998 under setting [1]; 0.988 under setting [2]; 1.04 under setting [3]; 1.04 under setting [4]; 1 under setting [5]; 1 under setting [6]. The normalized growth reads like this: under setting [7], 1.02; under setting [8], 1.13; under setting [9], 0.992; under setting [10], 1.06; under setting [11], 1.01; under setting [12], 1. The normalized growth under setting [13] is 0.999; the normalized growth under setting [14] was 1.04; the normalized growth under setting [15] was 1.01; the normalized growth under setting [16] was 1.02; the normalized growth under setting [17] is 1; the normalized growth under setting [18] was 1.02. Also, the normalized growth reads like this: under setting [19], 0.985; under setting [21], 1.05; under setting [22], 1.05; under setting [23], 1.02; under setting [24], 1.02; (S. cerevisiae deletion strains, locus YOL006C, strain TOP1, active compounds read low) 1.13. Further, the normalized growth reads like this: under setting [25], 0.978; under setting [26], 1.02; under setting [27], 1.11.
